TRPV1 PAM: HTS Assay for Compounds that Act as Potentiators of the Vanilloid Receptor 1. Transient receptor potential cation channel subfamily V member 1 (Homo sapiens), Q8NER1. TRPV1-expressing cells, Fluo-8 calcium influx, capsaicin EC20 potentiation. potentiation, % at 8.33 µM. 0.02% of 320,000 active; in the data active = potentiation above about 80%; inconclusive = between about 30% and that limit
Target sequence (Q8NER1 whole entry, looked up): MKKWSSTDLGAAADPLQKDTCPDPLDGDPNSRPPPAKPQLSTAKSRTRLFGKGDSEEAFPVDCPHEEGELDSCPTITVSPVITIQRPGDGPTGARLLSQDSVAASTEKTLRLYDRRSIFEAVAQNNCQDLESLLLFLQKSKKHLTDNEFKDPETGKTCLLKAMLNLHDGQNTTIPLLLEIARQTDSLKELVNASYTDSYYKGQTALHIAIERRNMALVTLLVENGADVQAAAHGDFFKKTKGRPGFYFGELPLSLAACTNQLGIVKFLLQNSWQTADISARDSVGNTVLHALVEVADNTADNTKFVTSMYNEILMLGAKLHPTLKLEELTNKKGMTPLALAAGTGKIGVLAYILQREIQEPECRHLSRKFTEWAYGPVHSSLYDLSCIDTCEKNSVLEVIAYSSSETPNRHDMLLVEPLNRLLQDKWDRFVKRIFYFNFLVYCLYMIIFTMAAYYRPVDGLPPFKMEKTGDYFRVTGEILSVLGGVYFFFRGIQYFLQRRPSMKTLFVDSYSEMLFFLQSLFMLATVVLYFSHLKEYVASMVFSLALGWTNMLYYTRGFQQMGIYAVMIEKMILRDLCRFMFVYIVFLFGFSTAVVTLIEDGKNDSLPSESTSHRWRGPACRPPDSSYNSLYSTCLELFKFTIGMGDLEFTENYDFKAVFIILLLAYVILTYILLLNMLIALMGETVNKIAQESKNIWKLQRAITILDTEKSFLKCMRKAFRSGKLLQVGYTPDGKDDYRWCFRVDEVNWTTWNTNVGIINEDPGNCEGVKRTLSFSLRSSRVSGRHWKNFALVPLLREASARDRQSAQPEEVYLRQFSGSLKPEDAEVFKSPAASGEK
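Cells expressing TRPV1 were dye-loaded with Fluo-8 and read kinetically: 10 s baseline, 3 min after compound (agonist portion), then 2 min after EC20 capsaicin (allosteric enhancer portion). Calcium-bound dye fluorescence at 480/520 nm.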
KCNH2 3.1 inh: qHTS for Inhibitors of KCHN2 3.1: Mutant qHTS; 0.95% of 340,000 active; U2OS KCNH2 3.1, thallium flux FluxOr; hits give low values; Potassium voltage-gated channel subfamily H member 2, brain isoform KCNH2 3.1 (human); activity change, % (tested at about 1.8 µM);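 active = maximum activity change below -70%; inconclusive = maximum activity change from -70% to -50%; inactive = maximum activity change above -50%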;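 note: thallium influx rate constant from kinetic fluorescence after stimulation buffer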
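FluxOr-based Tl+ influx in U2OS cells transduced with KCNH2 3.1 virus; rate constants normalized to DMSO controls.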
KCNH2 WT inh: qHTS for Inhibitors of KCHN2 3.1: Wildtype qHTS; Voltage-gated inwardly rectifying potassium channel KCNH2 (Homo sapiens), Q12809; U2OS, BacMam KCNH2, thallium flux FluxOr; hits give low values; activity change, % at 1.84 µM; 0.37% of 340,000 active; AID 720551, 2013;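 active = maximum activity change below -70%; inconclusive = maximum activity change between -70% and -50%; inactive = maximum activity change above -50%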
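U2OS cells were transduced with wild-type KCNH2 virus (2.03 x 10^8 / mL) for 4 h at room temperature, then cultured overnight at 37 C. Thallium flux was read with FluxOr dye. Rate constants were normalized to DMSO controls.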
TRPV1 agonist: HTS Assay for Compounds that Act as Agonists of the Vanilloid Receptor 1. 0.19% of 320,000 active. Transient receptor potential cation channel subfamily V member 1 (Homo sapiens), Q8NER1. TRPV1-expressing cells, Fluo-8 calcium influx, agonist mode. activation, % at 8.33 µM; in the data active = activation above about 80%; inconclusive = between about 30% and that limit
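Fluo-8 calcium influx in TRPV1-expressing cells, kinetic read (ex 480/em 520 nm). Compound added and read 3 min for agonist activity, followed by capsaicin at EC20 final and 2 min further read for enhancement.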
Each line names hits and unclear results; the compound was inactive in the other large screens. Shown are actives, neighbours in structure and some others; about 1.2% of the full set was active somewhere.

COc1ccc(/C=C(\NC(=O)c2ccc([N+](=O)[O-])cc2)C(=O)NCCN2CCOCC2)cc1	KCNH2 3.1 inh -78, KCNH2 WT inh -118
CC(=O)c1cccc(CN2CCC(C(=O)Nc3ccc(Oc4cccnc4)cc3)CC2)c1	none (no result: KCNH2 3.1 inh)
O=C(NCCc1ccccc1)c1cccc(S(=O)(=O)NCc2ccccc2)c1	none
COc1cc(SC)ccc1C(=O)Nc1ccc(C)cc1C	KCNH2 3.1 inh -82
CC1(CNC(=O)C(=O)NCC2(C)CO2)CO1 (stereo unspecified)	none (no result: TRPV1 PAM, TRPV1 agonist)
S=C(NCCCc1ccccc1)NCc1ccccc1	TRPV1 agonist inconclusive
Cc1ccc(CNC(=O)c2nnn(-c3cccc(C)c3)c2N)cc1	KCNH2 3.1 inh -108 (no result: TRPV1 PAM, TRPV1 agonist)
Cc1ccc(C(=O)N/C(=C\c2ccc(-c3ccc(Br)cc3)o2)C(=O)NCCCN(C)C)cc1	KCNH2 WT inh -80
O=C(Nc1cccc(S(=O)(=O)N2CCCC2)c1)c1ccc2c(c1)OCO2	none
COc1ccc(C[C@H]2CN3C(=NC[C@@H]3Cc3ccc(O)cc3)N2CCNC(=O)c2ccc(C)c(Br)c2)cc1	KCNH2 WT inh -81
O=C(CSc1nc2cc(C(F)(F)F)ccc2n1Cc1ccccc1)NC1CCS(=O)(=O)C1 (stereo unspecified)	none
COc1ccccc1CNC(=O)Cn1c(=O)c2cccn2c2cccnc21	none
Nc1nc2ccccc2n1CCOc1ccc(Br)cc1	KCNH2 3.1 inh -91
O=C(c1ccc2c(c1)OCO2)C1CCCN(Cc2cc(F)ccc2-n2cccn2)C1 (stereo unspecified)	KCNH2 3.1 inh -72
CC(C)C(c1nnnn1Cc1ccc(F)cc1)N1CCN(Cc2ccc3c(c2)OCO3)CC1 (stereo unspecified)	KCNH2 3.1 inh -71
Cc1nnc(NC(=O)CSCc2cc(=O)c3ccccc3[nH]2)s1	none (no result: KCNH2 3.1 inh, KCNH2 WT inh)
CN(CC(=O)Nc1cccc(F)c1)C(=O)CCCc1c[nH]c2ccccc12	none
O=C(COC(=O)/C=C/c1ccc(OC(F)F)cc1)Nc1ccc(S(=O)(=O)N2CCCC2)cc1	none
COc1ccc(/C=C2\SC(=O)N=C2N)cc1	KCNH2 WT inh -214.0
CC(=O)c1ccc(N2CCN(C(=O)c3nn(Cc4ccccc4)c(=O)c4ccccc34)CC2)cc1	KCNH2 3.1 inh -86, KCNH2 WT inh inconclusive
CC1=NN(c2ccccc2)C(c2ccco2)C1 (stereo unspecified)	none (no result: TRPV1 PAM, TRPV1 agonist)
COc1ccc(NC(=O)CSc2nc3c(oc4ccccc43)c(=O)n2Cc2ccco2)cc1Cl	none (no result: KCNH2 3.1 inh, KCNH2 WT inh)
CCn1c(/C=C/Nc2ccccc2)[n+](CC)c2cc(Cl)c(Cl)cc21	KCNH2 3.1 inh -98, KCNH2 WT inh -132
Cc1ccc(-c2nc(NC(=O)c3nn(C)cc3[N+](=O)[O-])sc2C)cc1	none
CS(=O)(=O)N1CCN(c2ccccc2NC(=O)Cc2ccccc2)CC1	none
Cc1ccc(C)c(S(=O)(=O)c2c[nH]c(=S)[nH]c2=O)c1	KCNH2 3.1 inh -82
O=C(COC(=O)C1COc2ccccc2O1)NC(=O)NC1CCCC1 (stereo unspecified)	KCNH2 3.1 inh -143, KCNH2 WT inh -198
CCOc1ccc2cc(C3CC(c4ccco4)=NN3S(=O)(=O)c3ccccc3)c(Cl)nc2c1 (stereo unspecified)	none
COc1cc(NC(=O)c2cc3ccccc3o2)ccc1NC(=O)c1ccco1	KCNH2 3.1 inh -81
O=C(CSc1nc(=O)n2ccccc2n1)N1CCCCCC1	none
COCCNC(=O)C(c1ccccc1)N(C(=O)Cn1nnc2ccccc21)c1cccnc1 (stereo unspecified)	KCNH2 WT inh -197
O=C(NCc1ccccc1)c1onc(CSc2ccc(F)cc2)c1C(=O)NCCCN1CCOCC1	KCNH2 3.1 inh -80.6, KCNH2 WT inh inconclusive
COc1ccc(C[C@H]2CN3C(=NC[C@@H]3Cc3ccc(O)cc3)N2C[C@H](C)NC(=O)c2ccc(C)c(Br)c2)cc1	KCNH2 WT inh -164
COc1ccc(/C(C)=C(\C#N)C(=O)OC(C)C)cc1OC	none
Cc1ncoc1C(=O)Nc1ccc(Oc2ccccc2)cc1	TRPV1 agonist 84
O=C(Nc1ccc(C(F)(F)F)cn1)Nc1cccs1	none
O=C(CCCSc1nc2ccccc2[nH]1)N1CCN(c2ccc([N+](=O)[O-])cc2)CC1	KCNH2 3.1 inh -115.9, KCNH2 WT inh -105.2
CN(C)c1ccc(C=O)c(Oc2ccccc2)c1	none (no result: TRPV1 PAM, TRPV1 agonist)
Cc1cccc(NC(=O)Nc2ccc(Oc3c(F)c(F)c(F)c(F)c3F)cc2)c1	none
COc1ccc(NC(=O)CCCSc2nc(-c3ccco3)cc(C(F)(F)F)n2)cc1OC	TRPV1 agonist 83
O=C(c1cc(-c2ccc(Cl)c(Cl)c2)on1)N1CCOCC1	TRPV1 agonist 80.4
CCOC(=O)[C@H]1[C@H]2COc3ccc(C)cc3[C@@H]2N2C(=O)c3ccccc3NC(=O)[C@@]12C	TRPV1 agonist 90
Cc1ccc2oc(=O)n(CC(=O)N3CCOCC3)c2c1	KCNH2 WT inh -142.0
Cc1cccc2c(CC(=O)O)noc12	none
O=[N+]([O-])c1cccc(-c2ccc(C(=S)N3CCN(c4ccccc4)CC3)o2)c1	none
CC(C)(C)c1ccc(/C=C/C(=O)Nc2cccnc2)cc1	TRPV1 agonist 101
C/C=C/C(=O)Nc1cccc(C2=NOC3(C2)C[C@@H](C(N)=O)N(C(=O)c2cc([N+](=O)[O-])cc([N+](=O)[O-])c2C)C3)c1 (stereo partly specified)	KCNH2 3.1 inh -84
COc1ccc(CC(=O)N/N=C(/C)CC(=O)N(C)c2ccccc2)cc1	KCNH2 3.1 inh -92
CN(C)CCCNc1ncnc2sc(-c3ccccc3)cc12	KCNH2 3.1 inh -89
Cn1c(CCN2CCCCC2)nc2cc(NC(=O)COc3ccccc3)ccc21	KCNH2 3.1 inh -85.5
Cc1ccc(/C=C/C(=O)Nc2cccc(S(=O)(=O)N3CCOCC3)c2)o1	none
Cc1cc(C)cc(-n2nnc(C(=O)NCc3ccccc3)c2N)c1	none
Cc1[nH]n(-c2ccc([N+](=O)[O-])cc2)c(=O)c1C=NCCN1CCN(C(=O)c2ccc(Br)cc2)CC1	KCNH2 3.1 inh -84.0, KCNH2 WT inh -107.8
O=c1c2cccnc2[nH]c(=S)n1CCCN1CCN(c2ccccc2F)CC1	none
CC(=O)Nc1ccc(Nc2ncnc3c2cnn3-c2ccc(C)cc2C)cc1	TRPV1 agonist 87.4
CN1CCC(CO)(Cc2ccccc2)CC1	none
COC(=O)C(NC(=O)c1cccnc1Cl)C(C)C (stereo unspecified)	KCNH2 WT inh -120.4
COc1cccc(CC2(CO)CCCN(C/C=C/c3ccccc3OC)C2)c1 (stereo unspecified)	KCNH2 3.1 inh -86.2, KCNH2 WT inh -70.9
CCCCn1nc(NC(=O)COC)c2cc3ccc(C)cc3nc21	TRPV1 agonist 89
CC(=O)NC(=S)Nc1ccc(N2CCOCC2)c(S(=O)(=O)Nc2cc(Cl)ccc2Cl)c1	KCNH2 3.1 inh -82, KCNH2 WT inh inconclusive
